# Bioassay records from PubChem BioAssay.
# U2OS ROS induce: raises reactive oxygen species in U2OS cancer cells; AID 624156; U2OS ROS induction, H2DCF-DA fluorescence; ROS induction (% of piperlongumine), % at 10 µM; 2% of 46,000 active; in the data active = ROS induction above about 79%, passing the limit was not always enough;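 also: 0% = DMSO vehicle median and 100% = reference compound median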
# An asterisk follows results filed as active. Shown is part of a subset that was picked to be rich in hits.
SMILES,U2OS ROS induce
Cc1ccc(S(=O)(=O)Nc2ccc3c(c2)C(=O)N([C@H](C)CO)C[C@H](C)[C@@H](CN(C)Cc2ccc(Oc4ccccc4)cc2)O3)cc1,29.0
Cn1cccc1/C=N/n1c(COc2ccccc2)n[nH]c1=S,29.2
C[C@@H]1CN([C@H](C)CO)C(=O)Cc2cc(NS(=O)(=O)c3cccs3)ccc2O[C@@H]1CN(C)Cc1ccc(-c2ccccc2)cc1,49.7
COc1ccc(S(=O)(=O)N(C)C[C@H]2Oc3ccc(NC(=O)Nc4ccc(F)cc4)cc3CC(=O)N([C@@H](C)CO)C[C@@H]2C)cc1,-9.8
Cc1cc(C(=O)Nc2cccc3c2O[C@@H](CN(C)Cc2ccc(Oc4ccccc4)cc2)[C@@H](C)CN([C@@H](C)CO)C3=O)n(C)n1,56.9
CCOC(=O)c1cnc2c(C(F)(F)F)cccc2c1NCCCN1CCOCC1,112.7*
CC(=O)ON1C(C)(C)CC(OC(=O)c2ccco2)CC1(C)C,-8.0
COCCN(C(=O)Nc1ccc(Cl)c(Cl)c1)C1CCN(C(C)C)CC1,-12.4
O=C(COc1ccccc1)Nc1cccc(-c2nc3cccnc3s2)c1,0.3
CCc1cc(=O)oc2cc(C)cc(OCC(=O)C(C)(C)C)c12,73.4
COCCOC(=O)N1C(=O)[C@@]2(c3ccccc31)[C@H](C(=O)N1CCc3cc(OC)c(OC)cc3C1)[C@H]1C(=O)O[C@H](c3ccccc3)[C@H](c3ccccc3)N1[C@@H]2c1ccc(O)cc1,185.0*
Cc1cccc2c1-c1sc(C(=O)NCCN(C)C3CCCCC3)cc1CO2,-12.0
C[C@@H]1CCCCO[C@@H](CN(C)S(=O)(=O)c2cccs2)[C@@H](C)CN([C@H](C)CO)C(=O)c2cc(NC(=O)Nc3ccc(C(F)(F)F)cc3)ccc2O1,27.5
CS(=O)(=O)N(Cc1cc2ccccc2[nH]c1=O)c1ccccc1,-10.2
Nc1nc(CNS(=O)(=O)c2ccccc2)nn1S(=O)(=O)c1ccccc1,-5.0
COc1ccc2c(c1)c(=O)oc1cc(O)ccc12,4.4
C[C@@H]1CN([C@H](C)CO)C(=O)c2cccc(NC(=O)Nc3ccc(F)cc3)c2O[C@@H]1CN(C)Cc1ccc2c(c1)OCO2,-5.0
COCCOC(=O)N1C(=O)[C@@]2(c3ccccc31)[C@H](c1ccc(O)cc1)N1[C@H](c3ccccc3)[C@H](c3ccccc3)OC(=O)[C@H]1[C@@H]2C(=O)N1CCc2cc(OC)c(OC)cc2C1,10.9
O=C(O)CCNc1ncnc2sc3c(c12)CCCC3,22.7
C[C@H](CO)N1C[C@H](C)[C@@H](CN(C)Cc2ccc(Oc3ccccc3)cc2)Oc2ccc(NS(=O)(=O)c3cccs3)cc2C1=O,93.2*
O=C(NC1CCCC1)C1CCN(c2nc3ccccc3n3cccc23)CC1,-3.4
CCOc1ccc(CCNC(=O)c2c(-n3cccc3)sc(C)c2C)cc1OCC,1.4
O=C(O)CCCC(=O)Nc1ccccc1SCc1noc(-c2cccs2)n1,-1.8
C=C(C)C(=O)O[C@H]1CC(=C)C2C[C@H](O)[C@](O)(CO)C2[C@H]2OC(=O)C(=C)[C@H]12 (stereo not given in full),186.0*
C=C(C)C(=O)O[C@H]1[C@H]2C(=C)C(=O)O[C@@H]2C[C@@H](C)[C@@H]2O[C@@H]2C(=O)[C@](C)(O)[C@@H]1OC(=O)C(=C)C,28.7
SMILES,U2OS ROS induce
O=C(O)c1[nH]c2ccccc2c1CNCc1ccccc1,4.2
CN(C)CCNC(=O)c1cc2c(s1)-c1ccccc1S(=O)(=O)C2,8.3
C[C@@H]1CN([C@H](C)CO)C(=O)c2cccc(NS(=O)(=O)c3ccccc3)c2O[C@@H]1CN(C)Cc1ccc(Cl)c(Cl)c1,26.6
CC(=O)N/C(=C\c1ccccc1)C(=O)NC1CCCCC1C (stereo not given),-3.2
C=C(C)C(=O)O[C@H]1C[C@@]2(C)OC(=CC2=O)/C(COC(C)=O)=C\[C@H]2OC(=O)C(=C)C12 (stereo not given in full),47.0
CCN(CC)/C(=N/S(=O)(=O)c1ccc(Cl)cc1)c1ccccc1,-3.8
O=C(NN1C(=O)/C(=C\c2cccnc2)SC1=S)c1ccccc1,78.6*
CCOC(=O)CSc1sc(C(=O)OCC)c2c1S(=O)(=O)N(C)c1ccccc1-2,112.2*
C=CCNC(=O)[C@@H]1[C@H]2C(=O)O[C@H](c3ccccc3)[C@H](c3ccccc3)N2[C@H](c2ccccc2OCCO)[C@@]12C(=O)N(C(=O)OCCOC)c1ccc(C#Cc3ccc(OC)cc3)cc12,33.9
C[C@H](CO)N1C[C@H](C)[C@@H](CN(C)Cc2ccc(Oc3ccccc3)cc2)Oc2c(NC(=O)c3cnccn3)cccc2C1=O,134.3*
Cc1ccc(S(=O)(=O)N2c3ccccc3C(C)(c3ccccc3)CC2(C)C)cc1 (stereo not given),51.1
O=C1O[C@@H](c2ccccc2)[C@@H](c2ccccc2)N2[C@@H](c3ccc(OCCO)cc3)[C@]3(C(=O)Nc4ccccc43)[C@@H](C(=O)NC[C@H](O)c3ccccc3)[C@H]12,103.4*
CC1CCCC(NC(=O)CSCc2cnn(-c3ccccc3)c2-n2cccc2)C1C (stereo not given),14.4
C[C@@H]1CN([C@H](C)CO)C(=O)Cc2cc(NS(=O)(=O)c3ccccc3)ccc2O[C@@H]1CN(C)Cc1ccc(C(F)(F)F)cc1,31.5
O=C(NCc1ccc2c(c1)OCO2)c1ccc2c(=O)n(Cc3ccccc3)c(=S)[nH]c2c1,5.7
Cc1ccc(OC(=O)COc2ccc3ccccc3c2)cc1,-6.5
C=C1C(=O)O[C@@H]2C3O[C@]3(C)CC/C=C(/C)CC[C@@H]12 (stereo not given in full),91.7*
CCSc1nc2sc3c(c2c(=O)n1CC)CCc1ccccc1-3,-12.2
Cc1ccc2nc3c(cc(C(N)=O)c(=N)n3Cc3cccnc3)c(=O)n2c1,25.6
COc1ccc(NC(=O)Nc2ccc3c(c2)C(=O)N([C@@H](C)CO)C[C@@H](C)[C@H](CN(C)S(=O)(=O)c2ccc(F)cc2)O3)cc1,-29.5
C[C@H]1CN([C@@H](C)CO)C(=O)Cc2cc(NC(=O)CCN3CCOCC3)ccc2O[C@@H]1CN(C)Cc1ccncc1,10.7
Cc1nc(NCCc2ccccc2)c2c3c(sc2n1)CCCC3,126.7*
C[C@H]1CN([C@@H](C)CO)C(=O)c2cc(NC(=O)Cc3ccccc3)ccc2O[C@H]1CN(C)Cc1ccc(Oc2ccccc2)cc1,-5.5
COc1ccc(NC(=O)CCCOc2ccccc2)cc1,-9.8
Cc1ccccc1Cn1c(Cc2ccccc2)nc2ccccc21,26.9
SMILES,U2OS ROS induce
O=C(Nc1ccc(-c2nc3ccccc3o2)cc1)c1ccc(C(=O)c2ccccc2)cc1,-9.3
CCN(CC)C(=S)SCc1cn2cccnc2n1,-7.9
C[C@H](CO)N1C[C@H](C)[C@H](CN(C)Cc2ccc(F)cc2)Oc2ncc(-c3cccc(C(F)(F)F)c3)cc2C1=O,77.1*
Cc1ccc(-c2nc3c(cnn3-c3ccccc3)c(=O)n2-c2cccc(C)c2)cc1,187.1*
C[C@@H]1CCCCO[C@@H](CN(C)C(=O)Nc2ccccc2)[C@@H](C)CN([C@H](C)CO)C(=O)c2cc(NS(=O)(=O)c3ccccc3)ccc2O1,2.4
CCOC(=O)c1cnc2ccc(OCC)cc2c1NCCCN1CCOCC1,51.9
CC(C)NC(=O)N(C)C[C@@H]1Oc2ncc(-c3cc4ccccc4o3)cc2C(=O)N([C@H](C)CO)C[C@@H]1C,-5.6
Cc1cccc(CN(C)C[C@@H]2Oc3ncc(-c4ccccc4)cc3C(=O)N([C@H](C)CO)C[C@@H]2C)c1,33.6
CC(C)CN(CC(C)C)C(=O)Nc1ccccc1C(F)(F)F,-6.6
Cc1cc(C(=O)Nc2cccc3c2O[C@@H](CN(C)Cc2ccc(Oc4ccccc4)cc2)[C@H](C)CN([C@H](C)CO)C3=O)n(C)n1,105.7*
Cc1ccc(S(=O)(=O)c2[nH]nc3ccc(Cl)cc23)cc1,3.5
CC(C)NC(=O)c1ccc2c(=O)n(Cc3ccco3)c(=S)[nH]c2c1,20.6
C[C@H]1CN([C@@H](C)CO)C(=O)c2cccc(NC(=O)Nc3cccc4ccccc34)c2O[C@H]1CN(C)S(=O)(=O)c1ccc(F)cc1,-4.1
O=C(NCCCN1CCOCC1)NC1(c2ccccc2)CC1,-2.3
CCC(Sc1nc2ccc(Br)cc2c2nc3ccccc3n12)C(=O)NCC1CCCO1 (stereo not given),-8.1
NS(=O)(=O)c1ccc(CCn2c(=S)[nH]c3c(sc4ccccc43)c2=O)cc1,-5.1
COc1ccc(S(=O)(=O)N2CCOCC2)cc1C(=O)Nc1ccc(S(=O)(=O)C(F)F)cc1,10.8
